Results on 40 molecules are retold here after PubChem BioAssay.

Values joined by “and” are separate entries in the source; they are usually repeats but may differ in a detail not shown here. Equal entries are not always repeated. A number with no mark means an inactive call. Active and inactive are the calls of the source.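 The calls were made as follows, unless noted: active = efflux inhibition above 0.42, the validation set average plus 4 SD; inconclusive = no clear call, values can overlap the other calls; inactive = the rest.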

ATP-binding cassette sub-family B member 6 (Homo sapiens), sequence (Q9NP58 whole entry, looked up): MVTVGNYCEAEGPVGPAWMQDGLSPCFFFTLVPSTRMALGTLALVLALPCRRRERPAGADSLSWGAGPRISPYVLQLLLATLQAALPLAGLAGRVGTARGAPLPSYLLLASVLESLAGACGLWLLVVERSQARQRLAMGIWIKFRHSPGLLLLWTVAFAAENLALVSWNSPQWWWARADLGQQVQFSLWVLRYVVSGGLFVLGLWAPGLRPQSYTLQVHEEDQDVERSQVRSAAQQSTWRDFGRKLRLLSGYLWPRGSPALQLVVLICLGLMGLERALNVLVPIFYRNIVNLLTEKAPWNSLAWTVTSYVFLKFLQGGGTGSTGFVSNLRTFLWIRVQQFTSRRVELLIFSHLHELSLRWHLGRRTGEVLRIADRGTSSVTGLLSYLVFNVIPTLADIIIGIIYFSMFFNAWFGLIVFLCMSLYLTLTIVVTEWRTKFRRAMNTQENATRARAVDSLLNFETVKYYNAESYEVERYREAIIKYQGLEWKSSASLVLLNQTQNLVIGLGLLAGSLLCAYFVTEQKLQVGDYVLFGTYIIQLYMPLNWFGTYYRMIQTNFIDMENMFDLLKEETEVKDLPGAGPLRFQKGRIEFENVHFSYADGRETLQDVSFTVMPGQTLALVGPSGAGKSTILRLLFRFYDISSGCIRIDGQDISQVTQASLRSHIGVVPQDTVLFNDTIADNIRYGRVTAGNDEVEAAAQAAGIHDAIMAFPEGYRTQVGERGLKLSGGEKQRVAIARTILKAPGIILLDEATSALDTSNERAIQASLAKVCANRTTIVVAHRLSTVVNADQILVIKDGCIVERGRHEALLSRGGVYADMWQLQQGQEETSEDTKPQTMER

Test system in one experiment: not listed separately
Description: Nile Red efflux blockade in pump-expressing yeast – validation compound set, multiplex, phenotypic, pilot screen (AID 588506).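 Also: Nile Red retained in cells so higher fluorescence means more efflux inhibition; 0 = negative control wells and 1 = enniatin B 25 µM full block.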 As to conditions: S. cerevisiae pump-expressing triplex, Nile Red efflux flow cytometry; at 10 µM; active compounds read high.
On to `CN1C[C@H](CNC(=O)OCc2ccccc2)C[C@@H]2c3cccc4c3c(cn4C)C[C@H]21`, for which the efflux inhibition (fraction of control) was 0.04.

On to `C[N+]1(C)C2CCC1CC(OC(=O)C(CO)c1ccccc1)C2` (stereo not given), for which the efflux inhibition (fraction of control) is 0.05.

Regarding `CCC1(c2ccccc2)C(=O)N(COC)C(=O)N(COC)C1=O`, the efflux inhibition (fraction of control) is 0.12.

Take `CCn1c(O)c(C(=O)CC2NCCc3ccccc32)c(=O)n(CC)c1=S` (stereo not given): the efflux inhibition (fraction of control) is -0.03.

As to `NC(=O)CN1CCCC1=O`, the efflux inhibition (fraction of control) is -0.09.

`Cc1ccsc1C(=O)C1CCCN(Cc2cc3ccccc3o2)C1` (stereo not given): the efflux inhibition (fraction of control) is -0.2.

Consider `CN1C2CCC1CC(OC(=O)c1ccc(Cl)cc1)C2` (stereo not given), for which the efflux inhibition (fraction of control) is -0.03.

Take `Cn1c(O)c(C=NCCc2c[nH]c3ccccc23)c(=O)n(C)c1=O`: the efflux inhibition (fraction of control) was -0.06.

As for `CC12CN3CC(C)(CN(C1)C3c1cccs1)C2=O` (stereo not given), the efflux inhibition (fraction of control) was 0.05.

As for `[N-]=[N+]=CC(=O)OC[C@H](N)C(=O)O`, the efflux inhibition (fraction of control) was -0.13.

Consider `COP(=O)(OC)C(O)C(Cl)(Cl)Cl` (stereo not given), for which the efflux inhibition (fraction of control) is -0.17.

For `CC(C)[N+](C)(CCC(C(N)=O)(c1ccccc1)c1ccccc1)C(C)C`, the efflux inhibition (fraction of control) is -0.61.

Take `C[C@@]1(CO)[C@H](O)CC[C@@]2(C)[C@H]1CC[C@H]1C[C@@H]3C[C@@]12CC[C@]3(O)CO`: the efflux inhibition (fraction of control) is -0.04.

Take `O=C1CCCC2=C1C(c1cccnc1)Nc1ccccc1N2` (stereo not given): the efflux inhibition (fraction of control) was -0.07.

As for `O=c1[nH]c(=S)n(-c2ccccc2)c(O)c1/C=N/N1CCCCC1c1cccnc1` (stereo not given), the efflux inhibition (fraction of control) was -0.04.

For `Clc1ccc(C2NCCc3[nH]cnc32)cc1` (stereo not given), the efflux inhibition (fraction of control) was -0.1.

Regarding `Cc1ccc(-n2c(C)cc(/C=C3/C(=O)NC(=O)N(C)C3=O)c2C)cc1`, the efflux inhibition (fraction of control) is -0.22.

In the case of `C[N+]1(C)CCc2cc3c(cc2[C@H]1[C@@H]1OC(=O)c2c1ccc1c2OCO1)OCO3`, the efflux inhibition (fraction of control) is 0.115 and -0.1.

Regarding `COc1ccc(NC2=NCC(C)S2)cc1` (stereo not given), the efflux inhibition (fraction of control) was 0.195.

Turning to `CC12CN3CC(C)(CN(C1)C3c1cccs1)C2O` (stereo not given), the efflux inhibition (fraction of control) is -0.07.

For `O=C1NCCN2CCCC12` (stereo not given), the efflux inhibition (fraction of control) was -0.09.

With `NNC(=O)c1ccc(Cl)cc1`, the efflux inhibition (fraction of control) is -0.36.

For `CN1CCN(C(=O)OC2c3nccnc3C(=O)N2c2ccc(Cl)cn2)CC1` (stereo not given), the efflux inhibition (fraction of control) was -0.03.

As for `O=c1[nH]c2ccccc2n1C1CCN(CCCC(c2ccc(F)cc2)c2ccc(F)cc2)CC1`, the efflux inhibition (fraction of control) is 0.12.

Regarding `O=C1NC(=O)C2(Cc3ccccc3N3CCCC32)C(=O)N1c1ccc(Cl)cc1` (stereo not given), the efflux inhibition (fraction of control) is 0.24.

As to `CC1CCC[C@H](O)CCCCCc2cc(O)cc(O)c2C(=O)O1` (stereo not given in full), the efflux inhibition (fraction of control) was 0.69 (active).

`O=c1cccc2n1C[C@H]1C[C@@H]2CN2CCCC[C@@H]12`: the efflux inhibition (fraction of control) was -0.03.

Turning to `CC(=O)OC1C2CCC1C(N1CCCC1)CC2` (stereo not given), the efflux inhibition (fraction of control) was -0.04.

With `CCOc1ccc(C2C(C#N)=C(N)Oc3c2c(=O)oc2ccccc32)cc1` (stereo not given), the efflux inhibition (fraction of control) is -0.13.

Consider `COc1cc2c3cc1Oc1cc(ccc1O)C[C@@H]1c4c(cc(OC)c(O)c4Oc4ccc(cc4)C[C@H]3N(C)CC2)CCN1C`, for which the efflux inhibition (fraction of control) was 0.05.

Turning to `CN1CC[C@@]23CCCC[C@@H]2[C@@H]1Cc1ccc(O)cc13`, the efflux inhibition (fraction of control) was -0.07.

Take `O=c1c2ccccc2[se]n1-c1ccccc1`: the efflux inhibition (fraction of control) was 37.3 (active).

For the molecule `CC[N+]1(C)CCCC(OC(=O)C(O)(c2ccccc2)c2ccccc2)C1` (stereo not given), the efflux inhibition (fraction of control) was 0.04.

As to `C[C@]12CCC(=O)C=C1CCC1C2CC[C@@]2(C)C1CC[C@@]2(O)CC#N` (stereo not given in full), the efflux inhibition (fraction of control) is -0.07.

As for `C[C@H]1CC[C@@]2(C)[C@@H](CC[C@@H]3[C@@H]2CC[C@]2(C)[C@@H](O)CC[C@@H]32)C1`, the efflux inhibition (fraction of control) is -0.03.

`C[C@H]1OC[C@@H](C[N+](C)(C)C)O1`: the efflux inhibition (fraction of control) was -0.16.

As for `CC(C)(C)C(O)C(Oc1ccc(Cl)cc1)n1cncn1` (stereo not given), the efflux inhibition (fraction of control) is -0.04.

For `C[C@@H]1O[C@@H](O[C@H]2C[C@@H](O)[C@]3(CO)[C@H]4[C@H](O)C[C@]5(C)[C@@H](C6COC(=O)C6)CC[C@]5(O)[C@@H]4CC[C@]3(O)C2)[C@H](O)[C@H](O)[C@H]1O` (stereo not given in full), the efflux inhibition (fraction of control) is -0.04.

Regarding `CC(=O)c1ccc(-c2ccccc2)cc1`, the efflux inhibition (fraction of control) is -0.06.

As to `CCOC(=O)c1cc2c(cn1)[nH]c1ccccc12`, the efflux inhibition (fraction of control) is -0.39.

A further experiment addresses ATP-binding cassette sub-family B member 6 (Homo sapiens) (UniProt Q9NP58). Description: blockers of ABCB6-driven porphyrin uptake – K562-ABCB6 cells, flow cytometry, validation set, pilot screen (AID 588550;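 active = inhibition above the screen-wide mean plus 3 SD, about 51%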;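 also: 0% = DMSO wells and 100% = benzethonium chloride 70 µM positive control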). As to conditions: K562-ABCB6 porphyrin accumulation, 1 h, at 10 µM, active compounds read high. (In flow cytometry, cells or beads pass a laser one at a time.)
As a reminder, the inhibition is the relative decrease from the control value, in per cent. With `CN1C[C@H](CNC(=O)OCc2ccccc2)C[C@@H]2c3cccc4c3c(cn4C)C[C@H]21`, the inhibition was -29%.

For `C[N+]1(C)C2CCC1CC(OC(=O)C(CO)c1ccccc1)C2` (stereo not given), the inhibition was -4%.

Turning to `CCC1(c2ccccc2)C(=O)N(COC)C(=O)N(COC)C1=O`, the inhibition was 4%.

Take `CCn1c(O)c(C(=O)CC2NCCc3ccccc32)c(=O)n(CC)c1=S` (stereo not given): the inhibition is -11%.

Turning to `NC(=O)CN1CCCC1=O`, the inhibition was 4%.

Turning to `Cc1ccsc1C(=O)C1CCCN(Cc2cc3ccccc3o2)C1` (stereo not given), the inhibition is -3%.

Consider `CN1C2CCC1CC(OC(=O)c1ccc(Cl)cc1)C2` (stereo not given), for which the inhibition is 4%.

As to `Cn1c(O)c(C=NCCc2c[nH]c3ccccc23)c(=O)n(C)c1=O`, the inhibition is 6%.

Consider `CC12CN3CC(C)(CN(C1)C3c1cccs1)C2=O` (stereo not given), for which the inhibition was 6%.

For the molecule `[N-]=[N+]=CC(=O)OC[C@H](N)C(=O)O`, the inhibition was 5%.

With `COP(=O)(OC)C(O)C(Cl)(Cl)Cl` (stereo not given), the inhibition is -2%.

For `CC(C)[N+](C)(CCC(C(N)=O)(c1ccccc1)c1ccccc1)C(C)C`, the inhibition was 21%.

In the case of `C[C@@]1(CO)[C@H](O)CC[C@@]2(C)[C@H]1CC[C@H]1C[C@@H]3C[C@@]12CC[C@]3(O)CO`, the inhibition was 6%.

Consider `O=C1CCCC2=C1C(c1cccnc1)Nc1ccccc1N2` (stereo not given), for which the inhibition was -9%.

Consider `O=c1[nH]c(=S)n(-c2ccccc2)c(O)c1/C=N/N1CCCCC1c1cccnc1` (stereo not given), for which the inhibition is 0%.

As for `Clc1ccc(C2NCCc3[nH]cnc32)cc1` (stereo not given), the inhibition is 1%.

As for `Cc1ccc(-n2c(C)cc(/C=C3/C(=O)NC(=O)N(C)C3=O)c2C)cc1`, the inhibition was -2%.

In the case of `C[N+]1(C)CCc2cc3c(cc2[C@H]1[C@@H]1OC(=O)c2c1ccc1c2OCO1)OCO3`, the inhibition was 24% and -3%.

`COc1ccc(NC2=NCC(C)S2)cc1` (stereo not given): the inhibition is 0%.

As to `CC12CN3CC(C)(CN(C1)C3c1cccs1)C2O` (stereo not given), the inhibition was 0%.

On to `O=C1NCCN2CCCC12` (stereo not given), for which the inhibition was 21%.

Take `NNC(=O)c1ccc(Cl)cc1`: the inhibition is -3%.

As to `CN1CCN(C(=O)OC2c3nccnc3C(=O)N2c2ccc(Cl)cn2)CC1` (stereo not given), the inhibition was 5%.

Regarding `O=c1[nH]c2ccccc2n1C1CCN(CCCC(c2ccc(F)cc2)c2ccc(F)cc2)CC1`, the inhibition is 6%.

Turning to `O=C1NC(=O)C2(Cc3ccccc3N3CCCC32)C(=O)N1c1ccc(Cl)cc1` (stereo not given), the inhibition is 12%.

As for `CC1CCC[C@H](O)CCCCCc2cc(O)cc(O)c2C(=O)O1` (stereo not given in full), the inhibition was -7%.

As for `O=c1cccc2n1C[C@H]1C[C@@H]2CN2CCCC[C@@H]12`, the inhibition is 4%.

As to `CC(=O)OC1C2CCC1C(N1CCCC1)CC2` (stereo not given), the inhibition was 3%.

Turning to `CCOc1ccc(C2C(C#N)=C(N)Oc3c2c(=O)oc2ccccc32)cc1` (stereo not given), the inhibition is 5%.

`COc1cc2c3cc1Oc1cc(ccc1O)C[C@@H]1c4c(cc(OC)c(O)c4Oc4ccc(cc4)C[C@H]3N(C)CC2)CCN1C`: the inhibition was 10%.

For the molecule `CN1CC[C@@]23CCCC[C@@H]2[C@@H]1Cc1ccc(O)cc13`, the inhibition was 2%.

Turning to `O=c1c2ccccc2[se]n1-c1ccccc1`, the inhibition was 5%.

As to `CC[N+]1(C)CCCC(OC(=O)C(O)(c2ccccc2)c2ccccc2)C1` (stereo not given), the inhibition is 1%.

As for `C[C@]12CCC(=O)C=C1CCC1C2CC[C@@]2(C)C1CC[C@@]2(O)CC#N` (stereo not given in full), the inhibition was 8%.

For `C[C@H]1CC[C@@]2(C)[C@@H](CC[C@@H]3[C@@H]2CC[C@]2(C)[C@@H](O)CC[C@@H]32)C1`, the inhibition is -3%.

Take `C[C@H]1OC[C@@H](C[N+](C)(C)C)O1`: the inhibition was -2%.

In the case of `CC(C)(C)C(O)C(Oc1ccc(Cl)cc1)n1cncn1` (stereo not given), the inhibition was 4%.

Take `C[C@@H]1O[C@@H](O[C@H]2C[C@@H](O)[C@]3(CO)[C@H]4[C@H](O)C[C@]5(C)[C@@H](C6COC(=O)C6)CC[C@]5(O)[C@@H]4CC[C@]3(O)C2)[C@H](O)[C@H](O)[C@H]1O` (stereo not given in full): the inhibition was -3%.

For the molecule `CC(=O)c1ccc(-c2ccccc2)cc1`, the inhibition was 14%.

Take `CCOC(=O)c1cc2c(cn1)[nH]c1ccccc12`: the inhibition was -6%.
